Screening data: PubChem BioAssay, ICCB-Longwood Screening Facility, Harvard Medical School
Many of the other results were omitted from the sample, so hits are more common in it than they were.
HCMV NEC inh – inhibitors of HCMV UL50-UL53 interaction, biochemical, HTRF | AID 1918969, 2023 | inhibition, % (test concentration not listed) | normalized percent inhibition | actives 0.15% (n = 190,000); in the data active = inhibition above about 27%, passing the limit was not always enough
Sa helicase inh – inhibitors of S. aureus replicative helicase, primary screen, biochemical, fluorescence unwinding readout | actives 0.05% (n = 120,000) | inhibition, % (no concentration beside the values) | replicative DNA helicase (DnaC/DnaB), Staphylococcus aureus | purified S. aureus helicase, fluorescence unwinding assay; in the data active = inhibition above about 25%, passing the limit was not always enough
Sa growth 42C – S. aureus growth inhibition at 42 and 30 °C, primary screen, LtaS inhibitor project, RN4220, two temperatures | OD600, 20 h, 42 °C; hits give low values | relative growth, % (test concentration not listed) | actives 0.53% (n = 170,000);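 active = relative growth at most 50% at the other temperature and 20+ points below 30 °C, or under 10% at both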
Hits are given with their value; . = inactive; / = no result shown; ! = not active in a repeat.

SMILES | HCMV NEC inh | Sa helicase inh | Sa growth 42C
Nc1c(-c2ccccc2)nc2sccn12 | . | . | .
C=C(C)C(=O)Oc1cccc(N2C(=O)CCC2=O)c1 | . | . | .
Oc1c(C(c2ccncc2)N2CCCC2)ccc2cccnc12 (stereo unspecified) | / | . | .
CCC(=O)c1cc(Cl)cc(Cl)c1O | . | . | .
CC(C#N)OC(=O)c1cc(S(C)(=O)=O)ccc1Cl (stereo unspecified) | . | . | .
Cc1ccc(OCCOc2ccc(Br)cc2C=C2C(=O)NC(=S)NC2=O)cc1 | . | / | /
Cc1cc(C)cc(NC(=S)NC2CCCCC2)c1 | . | / | .
COc1cc(-c2nc3ccccn3c2N)ccc1O | 94 | / | /
O=C1OC(c2ccccc2)=C/C1=C/c1ccccc1 | . | / | -0.6
CCOC(=O)c1c(C)[nH]c(CN(Cc2ccccc2)C(=O)Nc2ccccc2)c1C | . | / | /
CN(C)CCn1nnnc1SCC1=C(C(=O)O)N2C(=O)[C@@H](NC(=O)Cc3csc(N)n3)[C@H]2SC1 | . | / | /
CC1(C)S[C@@H]2[C@H](NC(=O)[C@@H](N)c3ccc(O)cc3)C(=O)N2[C@H]1C(=O)O | . | / | -0.4
O=C(CSc1nc(-c2ccccc2)nc2cc(=O)[nH]n12)Oc1ccccc1 | . | / | /
CCOC(=O)c1sc(-c2ccccc2)cc1N | . | . | /
CCCN1C(=O)/C(=c2\sc3n(c2=O)C(c2cccs2)C(C(=O)OC)=C(C)N=3)c2ccccc21 (stereo unspecified) | . | / | /
CCC(C(=O)OC(C)C)n1cnc2sc3c(c2c1=O)CCC(C)C3 (stereo unspecified) | . | . | 34
CCCCCOc1ccc(C(=O)CCN2CCOCC2)cc1 | . | . | 13
O=C1CN=C(Nc2ccccc2)N1c1ccccc1 | . | . | .
COc1cc2nc(Nc3ccc(C)c(C)c3)nc(N)c2cc1OC | . | / | .
C[C@]12CC[C@H]3c4ccc(O)cc4CC[C@H]3[C@@H]1CCC2OC(=O)CCC1CCCC1 (stereo partly specified) | . | / | /
Cc1ccc(S(=O)(=O)c2cnccn2)cc1 | . | . | .
O=C(O)CCCc1nc2ccccc2s1 | . | . | .
CN1C(=O)C(=Cc2cc(Br)ccc2OCc2ccccc2)C(=O)N(C)C1=O | . | / | /
O=C(CCN1CCOCC1)c1ccc(Br)cc1 | . | . | -0.4
N#Cc1c(N2CCCC(O)C2)nc(N)c2c(N)nc3c(c12)CC(=O)N3C12CC3CC(CC(C3)C1)C2 (stereo unspecified) | 80 | . | .
SMILES | HCMV NEC inh | Sa helicase inh | Sa growth 42C
O=C(O)Cc1nc2ccccc2s1 | . | . | -0.3
CCCC(=O)Oc1cc2c(C(=O)OCC)c(C)n(-c3ccccc3)c2c2ccccc12 | . | / | /
CC1(C)S[C@@H]2[C@H](NC(=O)[C@H](NC(=O)N3CCNC3=O)c3ccccc3)C(=O)N2[C@H]1C(=O)O | . | / | /
Nc1ccc2c(c1)OC1(O)c3ccccc3C(=O)C21O (stereo unspecified) | . | . | .
COC(=O)CNC(c1ccccc1)c1cc(Br)ccc1NC(=O)c1ccc(Cl)cc1 (stereo unspecified) | . | / | .
Cc1cc(OC(=O)c2cc(-c3ccc4c(c3)OCCO4)on2)ccc1Cl | . | / | .
FC(F)(F)c1cc(NC(=S)NC2CCCCC2)cc(C(F)(F)F)c1 | . | / | 7.4
O=c1cc(O)sc2ccccc12 | . | . | .
CC1(C)S[C@@H]2[C@H](NC(=O)[C@H](NC(=O)N3CCNC3=O)c3ccccc3)C(=O)N2C1C(=O)O (stereo partly specified) | . | / | -1.3
CCOC(=O)COc1ccc(Br)cc1C=C1C(=O)NC(=O)NC1=O | 57 | / | /
O=c1oc2ccc(Br)cc2cc1S(=O)(=O)c1ccc(Cl)cc1 | . | . | /
CCCc1cc(=O)[nH]c(SC)n1 | / | . | .
Cc1cccc(Nc2nc3nonc3nc2N2CCC(C)CC2)c1 | . | / | /
CCOC(=O)c1cc2c(C)n(C)c(C)c2cc(C(=O)OCC)c1=O | . | / | /
CC(C)c1ccc(S(=O)(=O)/N=C2/C=C(Sc3ncn[nH]3)C(=O)c3ccccc32)cc1 | / | . | 1.2
CC1Cc2ccccc2N1C(=O)Nc1ccc(Cl)c(Cl)c1 (stereo unspecified) | . | . | .
CCOC(=O)c1c(NC(=O)c2cccc([N+](=O)[O-])c2)sc(C(=O)Nc2ccc(C)c(Cl)c2)c1C | . | / | /
COc1ccc2cc(C(=O)Nc3ccccc3)c(=Nc3cccc(C#N)c3)oc2c1 | . | / | /
Cc1ccc(S(=O)(=O)N2CCCC(c3nc(-c4ccc5c(c4)OCO5)no3)C2)cc1C (stereo unspecified) | . | / | /
Cc1cc(C)c2cccnc2c1O | . | . | 3.0
CC1CN(c2ccccc2OC(=O)Nc2ccc(OC(F)(F)F)cc2)CC(C)O1 (stereo unspecified) | . | / | 3.0
COC(=O)c1ccc(C2C3=C(CC(c4ccc(O)cc4)CC3=O)Nc3onc(C)c32)cc1 (stereo unspecified) | . | / | /
NNC(=O)c1cc2ncc(C(F)(F)F)cc2s1 | . | . | 0.0
COc1cc(/C=N/N=C(N)N)ccc1OC(=O)c1ccc(C)cc1 | . | . | -0.7
CNC(=S)Nc1cccc(C(F)(F)F)c1 | . | . | .
SMILES | HCMV NEC inh | Sa helicase inh | Sa growth 42C
COc1ccc(/C=N/N=C(N)N)cc1OC | . | . | .
Cc1ccc(C)n1-c1ccsc1C(=O)CC#N | . | / | /
CCN1CCN(Cc2ccc(NC(=O)CN3C(=O)CSc4ncccc43)cc2)CC1 | . | . | .
Oc1c(Cl)cc(Cl)cc1C(O)(C(F)(F)F)C(F)(F)F | . | . | 7.3
NC1=CC(=O)c2ccccc2C1=O | . | . | 0.6
Cc1c(C(=O)Nc2ccc(N3CC(C)OC(C)C3)nc2)cccc1-c1ccc(OC(F)(F)F)cc1 (stereo unspecified) | . | / | /
COc1ccc(OC)c(S(=O)(=O)N2CCN=C2N2CCN(c3ccccc3OC)CC2)c1 | . | / | /
Cc1ccc(C(=O)O)cc1-n1c(C)ccc1C | . | . | .
COc1ccc(C(=O)Cn2nc(CNc3ccc(Br)cc3)[n+]3c2CCCCC3)cc1 | . | . | 1.4
CCOC(=O)c1c(-c2ccccc2)oc2ccc(OCC)cc12 | . | . | 48
Cc1ccc(Nc2nnc(C)c(=O)[nH]2)cc1 | . | . | .
CC1COc2c(N3CCN(C)CC3)c(F)cc3c(=O)c(C(=O)O)cn1c23 (stereo unspecified) | . | / | -0.5
CC1(C)S[C@@H]2C(NC(=O)C(N)c3ccc(O)cc3)C(=O)N2C1C(=O)O (stereo partly specified) | . | / | /
CCOC(=O)c1c(-c2ccccc2)oc2ccc(OC)cc12 | . | . | /
NCCC1CCCO1 (stereo unspecified) | . | . | .
C=C(C)CN(CC)c1nc(N)c2c(N)nc3c(c2c1C#N)CC(=O)N3C12CC3CC(CC(C3)C1)C2 | . | . | .
Cc1n[nH]c(=O)c2c(NC(=O)COC(=O)C3CC4CCCC(C3)C4=O)oc(C)c12 (stereo unspecified) | . | . | .
O=C(Nc1ccc(Cl)c(Cl)c1)Oc1ccc(NC(=O)c2ccco2)cc1 | . | . | 3.7
CSc1cccc(NC(=NCc2ccncc2)NC(=O)c2ccc(CN3CCOCC3)cc2)c1 | . | / | /
Nc1nnc2cc(C(=O)c3cc(F)ccc3O)cnn12 | . | . | .
NC(=S)COc1ccc(F)cc1 | . | 25 | .
COCC1=C(C(=O)OC(C)OC(=O)OC(C)C)N2C(=O)[C@@H](NC(=O)/C(=N/OC)c3csc(N)n3)[C@H]2SC1 (stereo partly specified) | . | / | .
Cc1ccc(NC2=CC(=O)c3sc(C)nc3C2=O)cc1 | 103! | / | /
N#CC(C#N)=C(N)COc1ccc(F)cc1 | . | / | /
Cc1ccc(N)c(C(O)(C(F)(F)F)C(F)(F)F)c1 | . | . | /
O=C(c1ccc2c(c1)sc1nc(-c3ccccc3)cn12)N1CCN(C(=O)c2ccco2)CC1 | . | . | .
